Shown are actives, neighbours in structure and some others; about 3.3% of the full set was active somewhere.
HTT aggregate = inhibitors of mutant huntingtin aggregate formation in PC12 cells. PC12 HttQ103-GFP aggregates, Acumen cytometry, 40 h. Potency, µM (doses to about 46.1 µM), for the others: at the highest dose activity change, negative = inhibition, most hits filed as inhibitors. 220,000 compounds, 1.1% hits; also: potency is read from the fitted curve at half-maximal effect; % is scaled to controls: 0 for no effect and ±100 for the full control effect; nearly all actives have a fitted effect of over 60% in size
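PC12/HTTQ103-GFP, ecdysone-inducible; teb 100 nM; cpd qHTS titration; GFP aggregates read on laser cytometer, Ex 488/Em 500-530 nm.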
IMPase cell inh = cell-permeable inhibitors of inositol monophosphatase (IMPase); CHO-M1 cells, IP1 accumulation, HTRF TR-FRET ratio; 120,000 tested, under 10 active; inhibition (IP1 accumulation), % at 46.1 µM; active = well fitted curve in the direction sought with a large enough effect in the signal ratio, not every such curve was filed as active; inconclusive = small, poorly fitted or top-dose-only effect, or a change in a side signal; inactive = no such curve, though single readings can be large or run the other way; the % refers to the signal ratio;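 also: cells stimulated with carbachol in lithium chloride buffer; plate controls were DMSO basal wells for no effect and reference inhibitor wells for full effect; higher means more IMPase inhibition seen as more IP1 and lower FRET ratio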
Target sequence (P97697 whole entry, looked up): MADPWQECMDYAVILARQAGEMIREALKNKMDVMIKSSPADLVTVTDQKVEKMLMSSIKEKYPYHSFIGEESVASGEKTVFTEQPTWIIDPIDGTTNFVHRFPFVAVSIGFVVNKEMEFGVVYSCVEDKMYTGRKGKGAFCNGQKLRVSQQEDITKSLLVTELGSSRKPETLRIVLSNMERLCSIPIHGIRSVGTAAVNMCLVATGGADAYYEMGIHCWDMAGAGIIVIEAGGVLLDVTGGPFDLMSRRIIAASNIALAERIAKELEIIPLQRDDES
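Measured: the HTRF emission ratio (665/620 nm) plus the 620 nm donor channel, each fitted to the Hill equation to give AC50. Cells were CHO-M1 given compounds up to 46 uM and a 30 min carbachol stimulation at 37C.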
12-hLO inh = inhibitors of human 12-lipoxygenase (ALOX12). purified 12-hLO, xylenol orange hydroperoxide absorbance. Potency, µM (top dose mostly 57.1 µM), inactives show at the top dose activity change, negative = inhibition, usual class: inhibitors. 150,000 compounds, 0.12% hits; also: potency is read from the fitted curve at half-maximal effect; % is scaled to controls: 0 for no effect and ±100 for the full control effect; nearly all actives have a fitted effect of over 55% in size
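Lipoxygenase turnover measured by absorbance at 573 and 405 nm after Fe-XO development. Human 12hLO 150 nM, arachidonate 40 uM, pH 7.0 Hepes buffer with detergent; 15 min compound preincubation, 30 min reaction.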
PNC assembly inh = perinucleolar compartment assembly inhibition. 140,000 compounds, 3.1% hits. PC3M PTB-GFP, PNC prevalence imaging, 16 h; active compounds read low. activity change (PNC), negative = inhibition, % at 10 µM;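 active = readout at or below -70, meaning at least 70% loss of cells showing the perinucleolar compartment, a nuclear body marking cancer cells; inconclusive = readout between -30 and a set limit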;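 also: plate controls were DMSO wells for no effect and camptothecin positive control wells for full effect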
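Compounds are pinned in duplicate onto adhered PC3M cells stably expressing GFP-tagged PTB and incubated 16 h at 37 C. Cells are then fixed, nuclei stained with Hoechst, and PNC-positive cells counted.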
HTT ATP protect = Huntington cell model cytoprotection by ATP luminescence; PC12 HTT-Q103 induced, cytoprotection, ATP luminescence, 40 h; Potency, µM (highest dose often 56.4 µM), for the others: cytoprotection (ATP increase), hits mostly activators; 230,000 compounds, 0.14% hits; also: potency is read from the fitted curve at half-maximal effect; % of control where 0% means no effect; nearly all actives have a fitted effect of over 45% in size
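PC12 cells stably carrying ecdysone-inducible Htt exon 1 (Q103)–GFP were induced with 100 nM tebufenozide (final) alongside library compounds in a dose series. Cytoprotection was scored as retained ATP by ATPlite luminescence.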
NPSR antag = antagonists of human neuropeptide S receptor cAMP signaling. Q6W5P4. Potency, µM (series often up to 38.3 µM), for the others: top-dose activity change, negative = inhibition, most hits filed as inhibitors. CHO-NPSR cells, cAMP TR-FRET, antagonist mode. 220,000 compounds, 1% hits; also: potency is read from the fitted curve at half-maximal effect; % is scaled to controls: 0 for no effect and ±100 for the full control effect; nearly all actives have a fitted effect of over 50% in size
Active calls of the source: *; ? = inconclusive; nt = no result given; [ ] = remark or other dose. Unless noted, calls follow the shape of the dose curve; as a rule, active = well fitted curve in the direction sought with a large enough effect; inconclusive = small, poorly fitted or top-dose-only effect, or another doubt; inactive = no such curve, though single readings can be large; an effect the other way counts as inactive or inconclusive.

SMILES	HTT aggregate	IMPase cell inh	12-hLO inh	PNC assembly inh	HTT ATP protect	NPSR antag
CCOC(=O)C1CCN(C(=O)Nc2ccc3nc(-c4ccco4)c(-c4ccco4)nc3c2)CC1	17.6%	0.3[1.84 µM]	-8.6%	?	-14.5%	-21.4%[46.1 µM]
COc1ccc(N=Nc2cnc(C)nc2-c2ccccc2)cc1	-15.5%	-5.4[1.84 µM]	-0.5%	-84.7*	6.9%[10 µM]	?
COc1ccc2c(c1)C(c1ccccc1C)CC(=O)O2 (stereo not drawn)	nt	nt	-15.1%[0.00818 µM]	nt	-10.6%[96.6 µM]	nt
CCCSc1nnc2n(-c3cccc(C)c3)c(=O)c3c4c(sc3n12)CCCC4	nt	2.2	nt	nt	nt	nt
Cc1noc(C)c1CSc1nc2sc(C)c(C)c2c(=O)n1-c1ccccc1	-1.8%	-4.5	3.9%	?	-4.7%	-19.1%[46.1 µM]
CC(=O)NC(=S)Nc1ccc([N+](=O)[O-])cc1C	?	nt	nt	nt	11.2µM*	12.6%
Cc1cc(C)nc(-n2ncc3c2CCCC3=O)n1	?	nt	nt	nt	25.1µM*	24.9%
CC(=O)C1(C)CC2(CC(C)(C)OC2=O)C(=O)O1 (stereo not drawn)	nt	nt	nt	nt	-1.1%	nt
Cc1nc2sccn2c1-c1csc(NCc2ccccc2)n1	7.08µM*	12.3	?	-2.7	-79.4%	-27.9%[46.1 µM]
O=C(O)c1cc(S(=O)(=O)Nc2cccc(Cl)c2)ccc1O	nt	nt	0.2%	nt	nt	nt
CC(=O)c1ccc(NC(=O)CSc2nnc(NC(=O)CN3CCOCC3)s2)cc1	1.9%	3.3	-8.8%	3.5	-7.5%	-8.3%[46.1 µM]
COCCn1c(=O)c(-c2ccc(Cl)cc2)nc2cnc(Nc3ccccc3)nc21	nt	nt	nt	nt	23.9%	nt
Cc1ccc(S(=O)(=O)N2CCC(=O)N(C(COCc3ccccc3)C(C)C)CC2)cc1 (stereo not drawn)	0.3%	nt	0.4%	22.0	nt	-34.0%
O=C(c1ccccc1)N1CCN(c2ncnc3sc4c(c23)CCC4)CC1	35.5µM*	10.1	-0.8%	3.0	-0.4%[10 µM]	-21.3%[46.1 µM]
CCc1cccc(CC)c1NC(=O)COC(=O)c1cccc(S(=O)(=O)N2CCc3ccccc3C2)c1	3.1%	nt	-4.6%	-89.6*	18.7%[10 µM]	-16.0%
CC1(C)Cc2c(c(N3CCOCC3)nc3snc(N)c23)CO1	25.1µM*	1.1	-4.9%	2.9	-10.4%	-8.5%[46.1 µM]
Cc1cc(/C=N/Nc2ccc([N+](=O)[O-])cn2)c(C)n1-c1ccccc1	?	1.9	-3.3%	-1.1	18.4%	-14.3%[46.1 µM]
COc1ccc(/C=N/n2c(SC)nnc2-c2ccccc2)c(OC)c1OC	?	-1.0	-4.5%	-124.6*	-24.7%	-9.8%[46.1 µM]
Cc1noc(C)c1CSc1nc2ccccc2c(=O)n1-c1ccc(Cl)cc1	-34.8%	11.9	5.8%	-29.8	-18.6%	10µM*
CCN1CCN(C(=O)c2sc3nc(C)nc(N4CCC(C)CC4)c3c2C)CC1	-8.5%	-4.6	2.0%	-88.2*	4.3%[1.9 µM]	-10.5%[46.1 µM]
COc1cc([C@H](O)C(=O)O)ccc1O	nt	4.5	-2.2%	nt	-2.2%[1.9 µM]	nt
O=C1CSc2ccc(C(=O)Nc3cccc(S(=O)(=O)Nc4ccc(Br)cc4)c3)cc2N1	7.94µM*	nt	nt	nt	37.5%[10 µM]	?
O=C1C=C(Nc2ccccc2C(=O)O)c2ccccc2C1=O	-11.9%[9.22 µM]	nt	nt	nt	-1.3%[10 µM]	-41.9%
CCCCNC(C(=O)Nc1ccc([N+](=O)[O-])cc1Br)c1ccccc1 (stereo not drawn)	1.1%	nt	-7.9%	-118.2*	nt	-8.3%
CCOC(=O)c1sc(N)c(C(=O)Nc2ccc(C)cc2C)c1C	nt	nt	-20.3%	nt	nt	nt
COc1ccc2c(c1OC)C(=O)OC2Nc1ncccc1C (stereo not drawn)	11.6%	1.1	4.2%	35.3	18.3%	-28.0%[46.1 µM]
Cc1cccc(NCCC#N)c1	17.7%	nt	-3.1%	-134.0*	-3.2%[10 µM]	24.5%

Source: PubChem
